Experimental data: publication PMC7862700, “An all-to-all approach to the identification of sequence-specific readers for epigenetic DNA modifications on cytosine”

Tests used:
Assay in all cases: DAPPL (digital affinity profiling via proximity ligation, sequencing); 10 mM Tris-HCl pH 7.5, 50 mM NaCl, 1 mM DTT, 4% glycerol, room temperature, 30 min; GST-TFs on glutathione beads, 16-mer random dsDNA library, 0.1% formaldehyde crosslink after washing; high values mean tight binding
FLI1 = target: T1, FLI1 (Homo sapiens, UniProt Q01543 1-452); conditions: protein: recombinant; tags: N-terminal GST; dsDNA, one strand shown
T1 sequence: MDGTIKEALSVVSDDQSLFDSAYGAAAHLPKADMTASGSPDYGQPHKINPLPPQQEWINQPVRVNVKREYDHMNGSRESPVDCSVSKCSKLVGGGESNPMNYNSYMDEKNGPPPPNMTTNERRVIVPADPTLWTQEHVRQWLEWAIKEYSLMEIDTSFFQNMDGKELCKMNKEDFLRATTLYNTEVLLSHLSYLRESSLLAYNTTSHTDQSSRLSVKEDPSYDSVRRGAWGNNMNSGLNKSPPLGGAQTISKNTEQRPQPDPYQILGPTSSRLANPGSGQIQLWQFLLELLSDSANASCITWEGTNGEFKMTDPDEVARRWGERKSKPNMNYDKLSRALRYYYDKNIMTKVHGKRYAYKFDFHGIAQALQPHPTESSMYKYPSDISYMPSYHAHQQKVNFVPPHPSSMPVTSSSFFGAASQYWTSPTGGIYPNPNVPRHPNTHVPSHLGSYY
How it was run: (§1)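 Beads coated with glutathione captured GST-fused human transcription factors that had been expressed in yeast, and the factors were then given DNA barcodes and pooled with a tag-only sample. The pools were incubated with 200 nmole of a random double-stranded 16-mer DNA library in Tris/NaCl/DTT/glycerol buffer for 30 min at room temperature, washed, crosslinked with 0.1% formaldehyde and proximity-ligated with BsaI/T4 ligase at 37 °C for 1 h. PCR amplification and Illumina NextSeq500 sequencing came last. Binding signal is each hexamer's read frequency for a factor divided by its frequency for the tag-only sample.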

ELK1 = target: T2, ELK1 (Homo sapiens, UniProt P19419 1-428); conditions: protein: recombinant; tags: N-terminal GST; dsDNA, one strand shown
T2 sequence: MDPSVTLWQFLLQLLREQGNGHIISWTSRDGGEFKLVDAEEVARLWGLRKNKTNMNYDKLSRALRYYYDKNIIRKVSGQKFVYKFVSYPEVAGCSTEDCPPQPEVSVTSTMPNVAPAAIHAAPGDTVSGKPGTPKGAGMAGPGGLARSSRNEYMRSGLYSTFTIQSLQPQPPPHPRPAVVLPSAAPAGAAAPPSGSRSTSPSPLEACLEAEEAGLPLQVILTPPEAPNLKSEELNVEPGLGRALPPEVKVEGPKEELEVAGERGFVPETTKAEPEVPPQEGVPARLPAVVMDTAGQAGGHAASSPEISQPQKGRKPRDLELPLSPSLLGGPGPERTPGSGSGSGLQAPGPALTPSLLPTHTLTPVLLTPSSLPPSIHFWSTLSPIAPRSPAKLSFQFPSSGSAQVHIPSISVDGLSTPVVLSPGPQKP
How it was run: as §1

GABPA = target: T3, GABPA (Homo sapiens, UniProt Q06546 1-454); conditions: protein: recombinant; tags: N-terminal GST; dsDNA, one strand shown
T3 sequence: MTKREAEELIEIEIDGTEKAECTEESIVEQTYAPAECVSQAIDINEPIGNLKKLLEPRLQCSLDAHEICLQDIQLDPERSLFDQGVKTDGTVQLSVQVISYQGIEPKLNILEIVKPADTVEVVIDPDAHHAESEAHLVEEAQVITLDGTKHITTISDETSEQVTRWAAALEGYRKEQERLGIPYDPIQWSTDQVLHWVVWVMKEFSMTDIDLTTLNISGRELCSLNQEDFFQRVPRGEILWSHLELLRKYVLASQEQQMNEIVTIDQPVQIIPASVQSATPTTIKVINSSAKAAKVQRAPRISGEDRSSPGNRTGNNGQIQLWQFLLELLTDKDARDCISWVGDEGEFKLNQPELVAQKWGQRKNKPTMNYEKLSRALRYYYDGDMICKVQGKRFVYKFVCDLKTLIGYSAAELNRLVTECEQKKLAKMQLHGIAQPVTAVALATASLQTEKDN
How it was run: as §1

ERG = target: T4, ERG (Homo sapiens, UniProt P11308 1-479); conditions: protein: recombinant; tags: N-terminal GST; dsDNA, one strand shown
T4 sequence: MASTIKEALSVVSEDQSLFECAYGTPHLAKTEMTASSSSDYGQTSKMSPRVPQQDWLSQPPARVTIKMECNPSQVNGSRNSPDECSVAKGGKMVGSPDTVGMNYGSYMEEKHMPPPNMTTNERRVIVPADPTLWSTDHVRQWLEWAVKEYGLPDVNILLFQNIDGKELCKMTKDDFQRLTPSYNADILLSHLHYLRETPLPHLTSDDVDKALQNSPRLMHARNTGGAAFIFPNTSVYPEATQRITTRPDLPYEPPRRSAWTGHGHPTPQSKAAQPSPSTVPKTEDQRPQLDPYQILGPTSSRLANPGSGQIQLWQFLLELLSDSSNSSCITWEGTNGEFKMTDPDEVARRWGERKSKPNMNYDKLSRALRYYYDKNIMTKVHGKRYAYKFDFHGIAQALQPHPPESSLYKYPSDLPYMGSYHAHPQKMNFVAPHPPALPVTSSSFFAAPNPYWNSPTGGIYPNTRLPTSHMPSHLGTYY
How it was run: as §1

ELF1 = ELF1 (Homo sapiens, UniProt P32519 1-619); conditions: protein: recombinant; tags: N-terminal GST; dsDNA, one strand shown
How it was run: as §1

EHF = target: T5, EHF (Homo sapiens, UniProt Q9NZC4 1-300); conditions: protein: recombinant; tags: N-terminal GST; dsDNA, one strand shown
T5 sequence: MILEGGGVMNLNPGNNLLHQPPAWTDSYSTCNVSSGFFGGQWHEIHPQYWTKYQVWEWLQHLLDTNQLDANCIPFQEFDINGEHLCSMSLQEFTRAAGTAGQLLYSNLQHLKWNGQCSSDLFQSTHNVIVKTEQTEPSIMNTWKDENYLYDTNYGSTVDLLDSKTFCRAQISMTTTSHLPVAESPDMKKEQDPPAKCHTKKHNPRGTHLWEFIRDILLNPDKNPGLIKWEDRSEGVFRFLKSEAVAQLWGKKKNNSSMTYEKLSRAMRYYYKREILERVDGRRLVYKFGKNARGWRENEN
How it was run: as §1

SPI1 = SPI1 (Homo sapiens, UniProt P17947 1-270); conditions: protein: recombinant; tags: N-terminal GST; dsDNA, one strand shown
How it was run: as §1

SPIB = SPIB (Homo sapiens, UniProt Q01892 1-262); conditions: protein: recombinant; tags: N-terminal GST; dsDNA, one strand shown
How it was run: as §1

ELK3 = target: T6, ELK3 (Homo sapiens, UniProt P41970 1-407); conditions: protein: recombinant; tags: N-terminal GST; dsDNA, one strand shown
T6 sequence: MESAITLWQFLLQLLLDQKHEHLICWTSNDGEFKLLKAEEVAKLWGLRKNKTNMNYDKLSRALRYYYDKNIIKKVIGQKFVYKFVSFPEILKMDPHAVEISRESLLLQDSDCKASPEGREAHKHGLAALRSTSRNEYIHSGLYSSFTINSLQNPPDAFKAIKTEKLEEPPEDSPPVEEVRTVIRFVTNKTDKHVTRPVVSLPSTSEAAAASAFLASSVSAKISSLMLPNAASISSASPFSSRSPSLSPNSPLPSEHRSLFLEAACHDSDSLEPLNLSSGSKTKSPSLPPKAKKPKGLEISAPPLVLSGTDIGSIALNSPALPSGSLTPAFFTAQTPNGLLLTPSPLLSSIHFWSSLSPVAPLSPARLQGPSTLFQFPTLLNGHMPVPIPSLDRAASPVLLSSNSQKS
How it was run: as §1

FEV = target: T7, FEV (Homo sapiens, UniProt Q99581 1-238); conditions: protein: recombinant; tags: N-terminal GST; dsDNA, one strand shown
T7 sequence: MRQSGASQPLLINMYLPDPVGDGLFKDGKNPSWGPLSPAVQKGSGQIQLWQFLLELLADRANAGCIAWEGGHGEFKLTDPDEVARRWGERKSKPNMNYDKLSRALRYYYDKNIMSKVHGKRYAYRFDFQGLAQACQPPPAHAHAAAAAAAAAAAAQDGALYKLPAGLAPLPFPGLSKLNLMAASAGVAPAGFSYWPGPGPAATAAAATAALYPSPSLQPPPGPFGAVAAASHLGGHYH
How it was run: as §1

ETV5 = ETV5 (Homo sapiens, UniProt P41161 1-510); conditions: protein: recombinant; tags: N-terminal GST; dsDNA, one strand shown
How it was run: as §1

HSF1 = HSF1 (Homo sapiens, UniProt Q00613 1-529); conditions: protein: recombinant; tags: N-terminal GST; chain copies: 3; dsDNA, one strand shown
How it was run: as §1

SPIC = target: T8, SPIC (Homo sapiens, UniProt Q8N5J4 1-248); conditions: protein: recombinant; tags: N-terminal GST; dsDNA, one strand shown
T8 sequence: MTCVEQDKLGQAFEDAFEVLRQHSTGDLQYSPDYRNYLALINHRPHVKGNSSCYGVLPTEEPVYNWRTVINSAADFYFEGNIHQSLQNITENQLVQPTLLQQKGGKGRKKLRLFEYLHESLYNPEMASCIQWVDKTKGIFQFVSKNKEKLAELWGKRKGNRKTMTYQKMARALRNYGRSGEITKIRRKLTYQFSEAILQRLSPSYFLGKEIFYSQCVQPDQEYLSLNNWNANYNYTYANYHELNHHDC
How it was run: as §1

ELF4 = ELF4 (Homo sapiens, UniProt Q99607 1-663); conditions: protein: recombinant; tags: N-terminal GST; dsDNA, one strand shown
How it was run: as §1

ELK4 = target: T9, ELK4 (Homo sapiens, UniProt P28324-2 1-405); conditions: protein: recombinant; tags: N-terminal GST; dsDNA, one strand shown
T9 sequence: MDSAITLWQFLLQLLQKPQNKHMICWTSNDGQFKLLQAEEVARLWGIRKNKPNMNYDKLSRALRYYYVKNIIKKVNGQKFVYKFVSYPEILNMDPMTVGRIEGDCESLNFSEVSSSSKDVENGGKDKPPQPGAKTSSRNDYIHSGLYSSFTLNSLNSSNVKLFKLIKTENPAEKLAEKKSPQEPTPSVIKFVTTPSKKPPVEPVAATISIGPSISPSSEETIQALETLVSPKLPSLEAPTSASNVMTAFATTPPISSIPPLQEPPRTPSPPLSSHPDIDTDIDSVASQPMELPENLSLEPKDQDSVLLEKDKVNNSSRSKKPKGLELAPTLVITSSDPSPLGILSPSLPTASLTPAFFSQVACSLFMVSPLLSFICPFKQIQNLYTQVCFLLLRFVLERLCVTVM
How it was run: as §1

ETV2 = target: T10, ETV2 (Homo sapiens, UniProt O00321 1-342); conditions: protein: recombinant; tags: N-terminal GST; dsDNA, one strand shown
T10 sequence: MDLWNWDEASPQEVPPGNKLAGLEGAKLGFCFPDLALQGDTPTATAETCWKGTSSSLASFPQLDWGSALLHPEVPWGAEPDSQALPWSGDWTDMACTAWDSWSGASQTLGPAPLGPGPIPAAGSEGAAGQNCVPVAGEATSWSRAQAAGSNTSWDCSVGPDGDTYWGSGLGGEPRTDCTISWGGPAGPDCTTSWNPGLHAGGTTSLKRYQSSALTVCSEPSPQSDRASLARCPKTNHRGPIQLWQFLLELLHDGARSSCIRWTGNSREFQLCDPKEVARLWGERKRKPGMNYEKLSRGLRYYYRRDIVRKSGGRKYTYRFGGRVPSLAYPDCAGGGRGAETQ
How it was run: as §1

ELF3 = target: T11, ELF3 (Homo sapiens, UniProt P78545 1-371); conditions: protein: recombinant; tags: N-terminal GST; dsDNA, one strand shown
T11 sequence: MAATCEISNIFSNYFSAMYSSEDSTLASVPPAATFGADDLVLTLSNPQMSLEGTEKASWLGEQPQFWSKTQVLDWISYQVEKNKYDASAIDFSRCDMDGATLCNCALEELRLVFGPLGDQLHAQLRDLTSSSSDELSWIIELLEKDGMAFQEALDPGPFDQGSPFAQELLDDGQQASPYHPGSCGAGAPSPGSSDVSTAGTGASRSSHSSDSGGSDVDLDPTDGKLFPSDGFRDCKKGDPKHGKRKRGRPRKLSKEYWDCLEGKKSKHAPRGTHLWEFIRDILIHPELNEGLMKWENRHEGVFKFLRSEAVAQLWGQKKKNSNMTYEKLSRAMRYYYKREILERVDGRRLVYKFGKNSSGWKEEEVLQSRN
How it was run: as §1

CRX = CRX (Homo sapiens, UniProt O43186 1-299); conditions: protein: recombinant; tags: N-terminal GST; dsDNA, one strand shown
How it was run: as §1

ETV1 = ETV1 (Homo sapiens, UniProt P50549 1-477); conditions: protein: recombinant; tags: N-terminal GST; dsDNA, one strand shown
How it was run: as §1

SPIB, sequence (Q01892 whole entry): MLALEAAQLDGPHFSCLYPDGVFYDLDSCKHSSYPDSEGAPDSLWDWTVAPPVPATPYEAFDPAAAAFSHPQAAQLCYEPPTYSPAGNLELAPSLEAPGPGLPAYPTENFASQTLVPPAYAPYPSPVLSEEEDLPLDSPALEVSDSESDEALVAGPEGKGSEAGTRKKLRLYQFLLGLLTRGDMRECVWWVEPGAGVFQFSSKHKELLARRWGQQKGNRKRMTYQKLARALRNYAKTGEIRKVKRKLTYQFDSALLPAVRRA
HSF1, sequence (Q00613 whole entry): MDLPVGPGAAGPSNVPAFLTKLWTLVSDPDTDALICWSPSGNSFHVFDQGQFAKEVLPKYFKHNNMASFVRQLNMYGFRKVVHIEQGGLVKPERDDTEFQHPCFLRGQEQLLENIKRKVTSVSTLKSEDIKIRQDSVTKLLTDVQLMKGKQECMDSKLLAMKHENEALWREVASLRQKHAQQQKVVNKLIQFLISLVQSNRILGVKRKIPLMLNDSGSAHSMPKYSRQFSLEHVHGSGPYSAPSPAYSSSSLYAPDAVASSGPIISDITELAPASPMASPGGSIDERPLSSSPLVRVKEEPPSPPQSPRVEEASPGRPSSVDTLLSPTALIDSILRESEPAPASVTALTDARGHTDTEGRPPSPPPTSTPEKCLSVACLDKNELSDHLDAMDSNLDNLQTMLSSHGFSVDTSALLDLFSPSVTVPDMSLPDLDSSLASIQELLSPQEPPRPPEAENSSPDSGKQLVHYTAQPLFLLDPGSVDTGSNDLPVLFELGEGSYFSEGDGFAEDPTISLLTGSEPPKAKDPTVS
ELF1, sequence (P32519 whole entry): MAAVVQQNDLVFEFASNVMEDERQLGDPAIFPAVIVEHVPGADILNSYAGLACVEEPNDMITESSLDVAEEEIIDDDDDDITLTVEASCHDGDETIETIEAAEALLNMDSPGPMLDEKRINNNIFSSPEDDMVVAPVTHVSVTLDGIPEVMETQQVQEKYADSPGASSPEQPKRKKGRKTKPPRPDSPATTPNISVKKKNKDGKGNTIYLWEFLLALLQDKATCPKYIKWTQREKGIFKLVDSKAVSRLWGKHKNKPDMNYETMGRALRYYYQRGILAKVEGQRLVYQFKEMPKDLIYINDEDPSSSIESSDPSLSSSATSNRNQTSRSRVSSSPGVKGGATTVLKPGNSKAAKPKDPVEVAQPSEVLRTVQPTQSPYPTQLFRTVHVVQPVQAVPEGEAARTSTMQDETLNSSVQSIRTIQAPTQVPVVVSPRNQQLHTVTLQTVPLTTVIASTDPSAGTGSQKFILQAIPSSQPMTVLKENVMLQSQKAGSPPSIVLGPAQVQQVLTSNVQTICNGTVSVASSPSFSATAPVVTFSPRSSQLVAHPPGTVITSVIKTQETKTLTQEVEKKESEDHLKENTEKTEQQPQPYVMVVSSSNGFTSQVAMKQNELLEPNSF
ETV1, sequence (P50549 whole entry): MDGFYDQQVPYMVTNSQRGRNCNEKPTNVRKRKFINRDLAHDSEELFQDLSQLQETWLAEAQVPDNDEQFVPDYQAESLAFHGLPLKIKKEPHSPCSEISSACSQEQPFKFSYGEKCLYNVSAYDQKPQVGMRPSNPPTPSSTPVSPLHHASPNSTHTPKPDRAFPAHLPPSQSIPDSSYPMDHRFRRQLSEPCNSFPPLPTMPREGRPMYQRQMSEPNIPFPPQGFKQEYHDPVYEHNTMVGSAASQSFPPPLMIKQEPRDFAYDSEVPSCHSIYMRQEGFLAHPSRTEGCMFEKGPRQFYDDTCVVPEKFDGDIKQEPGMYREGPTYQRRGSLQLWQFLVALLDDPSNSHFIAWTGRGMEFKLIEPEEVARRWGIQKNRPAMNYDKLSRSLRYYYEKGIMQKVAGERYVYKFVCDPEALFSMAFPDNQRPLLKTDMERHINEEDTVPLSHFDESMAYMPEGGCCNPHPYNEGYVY
ELF4, sequence (Q99607 whole entry): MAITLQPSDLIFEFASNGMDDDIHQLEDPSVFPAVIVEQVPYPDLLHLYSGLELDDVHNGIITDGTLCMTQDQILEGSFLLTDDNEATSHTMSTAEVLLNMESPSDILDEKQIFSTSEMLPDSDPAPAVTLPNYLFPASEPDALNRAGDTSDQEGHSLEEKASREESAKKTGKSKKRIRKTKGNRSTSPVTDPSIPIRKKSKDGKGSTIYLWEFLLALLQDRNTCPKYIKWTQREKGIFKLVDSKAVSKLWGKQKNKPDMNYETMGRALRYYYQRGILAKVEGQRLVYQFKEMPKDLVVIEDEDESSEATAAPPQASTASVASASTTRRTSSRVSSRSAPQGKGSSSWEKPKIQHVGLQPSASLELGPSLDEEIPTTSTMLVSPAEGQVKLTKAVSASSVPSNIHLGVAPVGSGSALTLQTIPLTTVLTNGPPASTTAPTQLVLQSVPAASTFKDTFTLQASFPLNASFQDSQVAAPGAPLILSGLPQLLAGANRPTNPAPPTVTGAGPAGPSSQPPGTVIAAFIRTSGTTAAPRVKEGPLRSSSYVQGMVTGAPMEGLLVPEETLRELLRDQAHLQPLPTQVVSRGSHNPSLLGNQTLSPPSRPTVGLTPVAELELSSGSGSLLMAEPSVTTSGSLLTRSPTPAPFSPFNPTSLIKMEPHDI
ETV5, sequence (P41161 whole entry): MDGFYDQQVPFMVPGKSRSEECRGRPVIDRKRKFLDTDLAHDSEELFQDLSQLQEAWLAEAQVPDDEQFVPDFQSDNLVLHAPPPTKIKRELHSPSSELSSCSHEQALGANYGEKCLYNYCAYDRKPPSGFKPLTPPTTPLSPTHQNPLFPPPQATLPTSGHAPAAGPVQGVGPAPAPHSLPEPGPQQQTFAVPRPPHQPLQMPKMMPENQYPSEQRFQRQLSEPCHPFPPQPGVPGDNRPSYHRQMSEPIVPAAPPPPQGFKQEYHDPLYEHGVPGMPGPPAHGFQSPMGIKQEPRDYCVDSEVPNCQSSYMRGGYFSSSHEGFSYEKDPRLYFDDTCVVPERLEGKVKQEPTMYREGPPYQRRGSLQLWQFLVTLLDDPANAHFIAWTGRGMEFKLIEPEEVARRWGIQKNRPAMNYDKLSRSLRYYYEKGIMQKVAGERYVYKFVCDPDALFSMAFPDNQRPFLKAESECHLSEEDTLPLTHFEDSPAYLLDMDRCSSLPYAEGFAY
CRX, sequence (O43186 whole entry): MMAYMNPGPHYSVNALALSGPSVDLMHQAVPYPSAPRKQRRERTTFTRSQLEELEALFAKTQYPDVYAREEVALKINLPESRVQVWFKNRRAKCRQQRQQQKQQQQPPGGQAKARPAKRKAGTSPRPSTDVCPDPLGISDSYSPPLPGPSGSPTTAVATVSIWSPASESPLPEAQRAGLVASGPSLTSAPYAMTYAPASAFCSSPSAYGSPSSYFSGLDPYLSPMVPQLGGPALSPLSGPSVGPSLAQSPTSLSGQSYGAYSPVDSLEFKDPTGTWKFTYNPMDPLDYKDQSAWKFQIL

GCCTCT
binding signal (FLI1): 1.39 fold enrichment (6-mer frequency, TF over GST control)
binding signal (ELK1): 1.38 fold enrichment (6-mer frequency, TF over GST control)
binding signal (GABPA): 1.37 fold enrichment (6-mer frequency, TF over GST control)
binding signal (ERG): 1.35 fold enrichment (6-mer frequency, TF over GST control)
binding signal (ELF1): 1.36 fold enrichment (6-mer frequency, TF over GST control)
binding signal (EHF): 1.29 fold enrichment (6-mer frequency, TF over GST control)
binding signal (SPI1): 1.31 fold enrichment (6-mer frequency, TF over GST control)
binding signal (SPIB): 1.42 fold enrichment (6-mer frequency, TF over GST control)
binding signal (ELK3): 1.32 fold enrichment (6-mer frequency, TF over GST control)
binding signal (FEV): 1.39 fold enrichment (6-mer frequency, TF over GST control)
binding signal (ETV5): 1.39 fold enrichment (6-mer frequency, TF over GST control)
binding signal (HSF1): 1.25 fold enrichment (6-mer frequency, TF over GST control)
binding signal (SPIC): 1.21 fold enrichment (6-mer frequency, TF over GST control)
binding signal (ELF4): 1.42 fold enrichment (6-mer frequency, TF over GST control)
binding signal (ELK4): 1.28 fold enrichment (6-mer frequency, TF over GST control)
binding signal (ETV2): 1.45 fold enrichment (6-mer frequency, TF over GST control)
binding signal (ELF3): 1.28 fold enrichment (6-mer frequency, TF over GST control)
binding signal (CRX): 1.28 fold enrichment (6-mer frequency, TF over GST control)
binding signal (ETV1): 1.32 fold enrichment (6-mer frequency, TF over GST control)
